In PubChem BioAssay:
For some assays here: Potency and affinity values are given separately. Calls of active or inactive are those of the source.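 Rule for the calls, unless noted: active = compound raising the membrane signal above positive-control mean plus 3 SD in both repeats, and a primary screen hit; inactive = the rest.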

Assays:
[1] = system: TRPC4 beta (transient receptor potential cation channel C4), mouse; experiment: TRPC4 cation channel opening, retest – cell-based, Fluo4 calcium, HEK293 TRPC4beta/mu-opioid, duplicates, 10 µM, confirmation (AID 2426;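 active = fluorescence ratio normalized to control raised more than 50% in primary screen plus both repeat runs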); conditions: Fluo4 calcium fluorescence, at 10 µM; active compounds read high
[2] = system: transient receptor potential cation channel C4 beta (TRPC4), mouse; experiment: TRPC4 cation channel opening, second retest – cell-based, second round, Fluo4, HEK293 TRPC4beta/mu-opioid, 1 µM, confirmation (AID 2461;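 active = primary screen active and over 50% activation in each of two duplicate runs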); conditions: Fluo4 calcium fluorescence, at 1 µM; active compounds read high
[3] = system: TRPC4 (transient receptor potential cation channel C4 beta), mouse; experiment: potentiation of DAMGO EC20 TRPC4 response – cell-based, second round, Fluo-4, HEK293 TRPC4beta/mu-opioid, 1 µM, confirmation (AID 2554;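 active = primary screen hit whose fluorescence ratio, in both repeats, exceeds the weak agonist control mean by 3 SD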); conditions: DAMGO EC20, Fluo-4 calcium flux, at 1 µM; active compounds read high
[4] = system: TRPC4 beta (transient receptor potential cation channel C4), mouse; experiment: potentiation of DAMGO EC20 TRPC4 response – cell-based, Fluo-4, HEK293 TRPC4beta/mu-opioid, confirmation (AID 2555;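 active = primary screen hit whose calcium fluorescence ratio, in both repeats, exceeds the weak agonist control mean by 3 SD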); conditions: DAMGO EC20, Fluo-4 calcium flux, at 10 µM; active compounds read high
[5] = target: Short transient receptor potential channel 4 (Mus musculus) (UniProt Q9QUQ5); experiment: blockers of DAMGO-evoked TRPC4 calcium flux – cell-based, Fluo4, HEK293 TRPC4beta/mu-opioid, confirmation (AID 2636;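 active = calcium signal cut by more than 3 SD below the full-agonist control yet still positive, in both repeats and the earlier primary screen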); conditions: at 10 µM; active compounds read high
[6] = target: Short transient receptor potential channel 4 (Mus musculus) (UniProt Q9QUQ5); experiment: blockers of DAMGO-evoked TRPC4 calcium flux – cell-based, second round, Fluo4, HEK293 TRPC4beta/mu-opioid, 1 µM, confirmation (AID 2637;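 active = calcium signal ratio cut to more than 3 SD under the fully stimulated control mean yet still positive, in both repeats and the primary screen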;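 for inhibition: percent of integrated ratio relative to wells lacking test compound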); conditions: at 1 µM; active compounds read high
[7] = target: Short transient receptor potential channel 4 (Mus musculus) (UniProt Q9QUQ5); experiment: calcium entry via TRPC4 opening agents – cell-based, HEK293 TRPC4/mu-opioid, Fluo-4 calcium, dose response (AID 434937;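 active = primary screen activator hit with a dose response curve and TRPC4 channel activation at any tested dose; inactive = no activation, no dose response, or not a primary hit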)
[8] = target: Short transient receptor potential channel 4 (Mus musculus) (UniProt Q9QUQ5); experiment: potentiation of DAMGO-evoked TRPC4 calcium signal – cell-based, HEK293 TRPC4/mu-opioid, Fluo-4 calcium, EC20 DAMGO, dose response (AID 434941;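 active = earlier screen potentiator hit that boosts the TRPC4 ion channel at some dose, with a dose response; inactive = no potentiation, no dose response, or not a prior hit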;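 note: calcium entry triggered by an EC20 dose of DAMGO at the co-expressed mu-opioid receptor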)
[9] = target: Short transient receptor potential channel 6 (Mus musculus) (UniProt Q61143); experiment: TRPC6 blockade by TRPC4 inhibitor hits – cell-based, HEK293, membrane potential dye, duplicate, selectivity assay for TRPC4 inhibitor project, confirmation (AID 434948;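 active = active in primary screen and both duplicates, each dropping signal beyond three positive-control SD with fluorescence still positive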); conditions: HEK293 TRPC6, membrane potential dye fluorescence, at 10 µM, stimulated with maximal-effect acetylcholine; active compounds read high
[10] = target: Short transient receptor potential channel 6 (Mus musculus) (UniProt Q61143); experiment: TRPC6 opening by TRPC4 activator hits – cell-based, HEK293, membrane potential dye, duplicate, selectivity assay for TRPC4 activator project, confirmation (AID 434950;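 active = membrane potential signal rise above negative control mean plus 3 SD in both duplicates, also active in the earlier TRPC4 screen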); conditions: HEK293 TRPC6, membrane potential fluorescence, at 10 µM; activation: active compounds read high; outcome: activation
[11] = target: Short transient receptor potential channel 6 (Mus musculus) (UniProt Q61143); experiment: positive modulators of mouse TRPC6 channel – HEK293 cells, membrane potential dye, duplicate, selectivity assay for TRPC4 potentiator project, confirmation (AID 434952); conditions: HEK293 TRPC6, membrane potential dye fluorescence, at 10 µM, maximal acetylcholine added after compound; active compounds read high
[12] = target: Short transient receptor potential channel 4 (Mus musculus) (UniProt Q9QUQ5); experiment: calcium flux activators in TRPC4/5HT1a cells, counter-screen for TRPC4 activator project, cell-based, second counter screen, HEK293 TRPC4/5HT1a, Fluo-4 (AID 434977;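 active = calcium signal rise above buffer-control mean plus 5 SD in both duplicates, and also a hit in the primary screen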); conditions: Fluo-4 calcium flux, at 10 µM; active compounds read high
[13] = serotonin-gated TRPC4 signal block – cell-based, second counter screen, HEK293 TRPC4/5HT1a, Fluo-4, counter-screen for TRPC4 inhibitor project, confirmation (AID 434978;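 active = primary screen active whose calcium signal fell more than 3 SD beyond the full-serotonin control mean in both duplicate plates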;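 for outcome: serotonin given first at submaximal then at maximal dose after compound preincubation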); conditions: Fluo-4 calcium flux, at 10 µM, serotonin added to trigger calcium flux; active compounds read high
[14] = system: TRPC4 (mouse), co-expressed with 5HT1a in HEK293; experiment: enhancement of serotonin-evoked TRPC4 response – cell-based, second counter screen, HEK293 TRPC4/5HT1a, Fluo-4, counter-screen for TRPC4 potentiator project, confirmation (AID 434979;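 active = signal rise over 3 SD above mean of control wells given weak agonist, in both repeats and first screen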); conditions: Fluo-4 calcium flux, at 10 µM, serotonin added at its EC20 dose; active compounds read high
[15] = nonspecific calcium rise without TRPC4 – cell-based, HEK293 mu-opioid receptor line, counter-screen for TRPC4 activator project, confirmation (AID 449723;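 active = hit in primary screen, with calcium signal over 5 SD above buffer well mean in both duplicates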;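 note: counter screen cells carry the mu-opioid receptor alone and lack TRPC4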); conditions: HEK293 mu-opioid cells, Fluo-4 calcium fluorescence, at 10 µM; active compounds read high
[16] = nonspecific potentiation of DAMGO calcium response – cell-based, HEK293 mu-opioid receptor line, counter-screen for TRPC4 allosteric potentiator project, confirmation (AID 449724;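 active = calcium signal rise more than 3 SD above the low-dose agonist control mean, in both duplicate plates and the primary screen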); conditions: HEK293 mu-opioid receptor cells, Fluo-4 calcium flux, at 10 µM, compound added before EC20 DAMGO stimulus; active compounds read high

Chain of Short transient receptor potential channel 4 (Mus musculus) (Q9QUQ5 whole entry, looked up): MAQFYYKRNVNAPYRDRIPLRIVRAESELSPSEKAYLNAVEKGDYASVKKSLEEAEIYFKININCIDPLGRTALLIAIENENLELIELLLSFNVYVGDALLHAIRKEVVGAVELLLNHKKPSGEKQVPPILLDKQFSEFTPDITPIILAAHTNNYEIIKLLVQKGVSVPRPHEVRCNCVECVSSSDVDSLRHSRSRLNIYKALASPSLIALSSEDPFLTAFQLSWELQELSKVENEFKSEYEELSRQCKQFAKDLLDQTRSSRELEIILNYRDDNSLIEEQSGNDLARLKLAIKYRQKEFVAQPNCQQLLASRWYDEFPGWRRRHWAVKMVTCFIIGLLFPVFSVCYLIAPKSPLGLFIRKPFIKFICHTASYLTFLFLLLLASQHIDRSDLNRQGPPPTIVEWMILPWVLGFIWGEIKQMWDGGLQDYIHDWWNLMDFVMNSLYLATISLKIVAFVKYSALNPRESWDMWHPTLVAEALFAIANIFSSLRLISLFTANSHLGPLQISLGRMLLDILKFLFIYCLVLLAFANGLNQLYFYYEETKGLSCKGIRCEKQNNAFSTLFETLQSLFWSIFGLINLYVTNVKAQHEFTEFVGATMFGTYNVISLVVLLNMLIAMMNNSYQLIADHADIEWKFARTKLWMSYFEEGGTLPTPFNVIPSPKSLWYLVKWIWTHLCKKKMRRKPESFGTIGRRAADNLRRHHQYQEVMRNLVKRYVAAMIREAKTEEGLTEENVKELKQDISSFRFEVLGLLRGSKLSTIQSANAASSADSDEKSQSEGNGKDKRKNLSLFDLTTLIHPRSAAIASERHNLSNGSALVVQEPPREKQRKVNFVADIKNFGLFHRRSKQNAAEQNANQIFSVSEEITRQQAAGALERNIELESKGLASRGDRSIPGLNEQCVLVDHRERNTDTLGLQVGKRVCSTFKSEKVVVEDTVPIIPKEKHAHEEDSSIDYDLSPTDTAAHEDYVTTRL
Chain of Short transient receptor potential channel 6 (Mus musculus) (Q61143 whole entry, looked up): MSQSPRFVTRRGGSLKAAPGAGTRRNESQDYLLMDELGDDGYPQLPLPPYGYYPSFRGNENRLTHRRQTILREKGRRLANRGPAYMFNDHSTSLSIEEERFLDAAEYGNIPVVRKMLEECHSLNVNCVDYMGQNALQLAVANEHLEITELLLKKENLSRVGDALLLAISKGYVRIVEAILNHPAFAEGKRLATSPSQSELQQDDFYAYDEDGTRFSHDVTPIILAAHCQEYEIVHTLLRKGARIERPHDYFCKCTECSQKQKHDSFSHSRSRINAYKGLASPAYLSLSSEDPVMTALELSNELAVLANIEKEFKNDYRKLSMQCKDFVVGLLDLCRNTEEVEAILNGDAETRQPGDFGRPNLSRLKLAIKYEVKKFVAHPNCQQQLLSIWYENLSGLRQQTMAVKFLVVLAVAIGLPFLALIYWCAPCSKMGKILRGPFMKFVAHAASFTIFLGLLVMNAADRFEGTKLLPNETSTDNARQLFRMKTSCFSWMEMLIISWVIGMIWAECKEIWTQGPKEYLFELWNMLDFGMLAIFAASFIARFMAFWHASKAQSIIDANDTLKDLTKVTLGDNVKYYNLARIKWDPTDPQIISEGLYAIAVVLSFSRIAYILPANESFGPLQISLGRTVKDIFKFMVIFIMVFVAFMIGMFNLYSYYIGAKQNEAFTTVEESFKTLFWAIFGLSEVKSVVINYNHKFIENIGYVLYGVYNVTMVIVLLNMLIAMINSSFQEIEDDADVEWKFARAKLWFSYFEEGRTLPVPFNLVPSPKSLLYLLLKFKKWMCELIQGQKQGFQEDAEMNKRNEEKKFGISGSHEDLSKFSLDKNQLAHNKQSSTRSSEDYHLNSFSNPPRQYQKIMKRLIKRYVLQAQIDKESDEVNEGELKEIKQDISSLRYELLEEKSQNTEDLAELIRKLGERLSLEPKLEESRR

Row | Compound | outcome [1] | outcome [2] | outcome [3] | outcome [4] | inhibition [5] | outcome [6] | outcome [7] | outcome [8] | outcome [9] | outcome [10] | outcome [11] | outcome [12] | inhibition [13] | outcome [14] | outcome [15] | outcome [16] | inhibition [6] | outcome [13] | inhibition [9]
1 | Cc1cccc(-n2nc(C)c3c(C(=O)O)cc(-c4cccs4)nc32)c1 | inactive | inactive | inactive | inactive | 89% (active) | inactive | inactive | inactive | inactive | inactive | inactive | inactive | 28.2% (active) | inactive | inactive | inactive |  |  | 
2 | O=C(CN1CCN(Cc2ccccc2Cl)CC1)N=Nc1c(O)[nH]c2ccccc12 | inactive | inactive | inactive | inactive | 90% (active) |  | inactive | inactive | inactive | inactive | inactive | inactive |  | inactive | inactive | inactive | 50% (active) | inactive | 
3 | Cc1onc(-c2c(F)cccc2Cl)c1C(=O)N(C)CC(=O)Nc1cccc(F)c1 | inactive | inactive | inactive | inactive | 84% (active) | inactive | inactive | inactive | inactive | inactive | inactive | inactive |  | inactive | inactive | inactive |  | inactive | 
4 | Cc1cc(CN2CCCC(C(=O)Nc3ccc(-c4nc5ccccc5[nH]4)cc3)C2)n[nH]1 (centres undefined) | inactive | inactive | inactive | inactive | 77% (active) |  | inactive | inactive | inactive | inactive | inactive | inactive | 37.2% (active) | inactive | inactive | inactive | 61% (active) |  | 
5 | CCOC(=O)C1(Cc2ccccc2)CCN(Cc2ccc(C)s2)CC1 | inactive | inactive | inactive | inactive | 88% (active) | inactive | inactive | inactive | inactive | inactive | inactive | inactive | 13.9% (active) | inactive | inactive | inactive |  |  | 
6 | CC(OCC(O)CN(C)CCOc1ccccc1)c1ccc(Cl)cc1 (centres undefined) | inactive | inactive | inactive | inactive | 94% (active) |  | inactive | inactive | inactive | inactive | inactive | inactive | 22.2% (active) | inactive | inactive | inactive | 44% (active) |  | 
7 | CC(C)Cc1cc(CN2CCCC(CO)(Cc3cccc(Cl)c3)C2)[nH]n1 (centres undefined) | inactive | inactive | inactive | inactive | 91% (active) | inactive | inactive | inactive | inactive | inactive | inactive | inactive | 42.2% (active) | inactive | inactive | inactive |  |  | 
8 | Cc1cc(OCC(=O)Nc2ccc(N3CCN(C)CC3)cc2)ccc1Cl | inactive | inactive | inactive | inactive | 79% (active) | inactive | inactive | inactive | inactive | inactive | inactive | inactive |  | inactive | inactive | inactive |  | inactive | 
9 | Cc1c(CCOC(=O)CC23CC4CC(CC(C4)C2)C3)sc[n+]1Cc1ccccc1 | inactive | inactive | inactive | inactive | 96% (active) | inactive | inactive | inactive |  | inactive | inactive | inactive | 19.6% (active) | inactive | inactive | inactive |  |  | 44.5% (active)
10 | Cc1ccc(NC(=O)CN2CCc3ccccc3C2)cc1F | inactive | inactive | inactive | inactive | 88% (active) | inactive | inactive | inactive | inactive | inactive | inactive | inactive |  | inactive | inactive | inactive |  | inactive | 
11 | CC1CCc2c(sc(/N=C/N(C)C)c2C#N)C1 (centres undefined) | inactive | inactive | inactive | inactive | 78% (active) | inactive | inactive | inactive | inactive | inactive | inactive | inactive |  | inactive | inactive | inactive |  | inactive | 
12 | COc1ccc2c(c1)sc(N)[n+]2Cc1cc(C)cc2cccnc12 | inactive | inactive | inactive | inactive | 99% (active) | inactive | inactive | inactive |  | inactive | inactive | inactive | 28.6% (active) | inactive | inactive | inactive |  |  | 37% (active)
13 | NC1=NC2=C(CCCC2)C2(CCCCC2)S1 | inactive | inactive | inactive | inactive | 91% (active) | inactive | inactive | inactive |  | inactive | inactive | inactive | 14% (active) | inactive | inactive | inactive |  |  | 44.5% (active)
14 | COc1ncnc2sc3c(c12)CCCC3 | inactive | inactive | inactive | inactive | 93% (active) | inactive | inactive | inactive | inactive | inactive | inactive | inactive |  | inactive | inactive | inactive |  | inactive | 
